# Calls of active or inactive are those of the source. How the calls were made is not given here.
# Biological target: Serine/threonine-protein kinase pim-1 (Homo sapiens) (UniProt P11309)
# Assay: compound-induced PIM1 thermal stabilization – biophysical, human, melting temperature shift (AID 393)
# Conditions: Thermal shift assay, at 10 µM, hits give high values; protein 2 µM, buffer 10 mM Na Citrate, pH 6.5, NaCl 150 mM unless noted
# Sequence of Serine/threonine-protein kinase pim-1 (Homo sapiens) (P11309 whole entry, looked up): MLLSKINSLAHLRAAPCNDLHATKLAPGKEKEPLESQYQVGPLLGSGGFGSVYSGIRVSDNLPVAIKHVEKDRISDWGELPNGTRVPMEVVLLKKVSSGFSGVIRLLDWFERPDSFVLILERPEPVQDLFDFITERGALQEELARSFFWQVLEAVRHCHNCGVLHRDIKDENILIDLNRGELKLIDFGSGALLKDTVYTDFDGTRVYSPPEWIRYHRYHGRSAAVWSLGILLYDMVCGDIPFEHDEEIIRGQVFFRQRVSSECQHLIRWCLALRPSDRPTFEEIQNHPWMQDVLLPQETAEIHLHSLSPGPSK
row,SMILES,Tm shift
1,N#C/C(=C1\Nc2ccccc2S1)c1ccnc(NCCc2cccnc2)n1,10.3 Celsius (active)
2,O=C1Nc2ccccc2/C1=C\c1cnc[nH]1,"3.92 Celsius [protein 3 µM, buffer 10 mM HEPES] (active)"
3,O=C1NC(=O)c2c1c1c3ccccc3n3c1c1c2c2ccccc2n1[C@@H]1CCC3O1,"12.7 Celsius [protein 2 µM, buffer 10 mM PIPES, pH 6.5, NaCl 150 mM] (active)"
4,CCn1cnc2c(Nc3cccc(Cl)c3)nc(N[C@@H]3CCCC[C@@H]3N)nc21,5.8 Celsius (active)
5,Cc1c2ccncc2c(C)c2c1[nH]c1ccccc12,8.6 Celsius (active)

# — PubChem BioAssay AID393 (SGCOxCompounds, 2006)
